Assay outcomes from PubChem BioAssay.
Compounds with a hit are over-represented: about 4.3% of the library has one in this group of screens.
MITF TRPM1 HTS = increases MITF-driven TRPM1 promoter luciferase signal; SK-MEL-5 TRPM1-promoter luciferase, 24 h; % of positive control, neutral wells = 0; activation, % at 12.5 µM; 0.75% of 300,000 active;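 active means mean activation of at least 80% with every replicate also reaching 80%; inconclusive means mean reaches 80% but some replicate falls short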;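 further: 0% = neutral control wells and 100% = parthenolide positive control wells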
FGF22 binding = shifts melting point of recombinant human FGF22 | recombinant FGF22 thermal shift, SYPRO orange fluorescence; percent of sucrose octasulfate shift, DMSO zero | 1.5% of 340,000 active | activity (Tm shift, normalised), % at 9.99 µM;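 active means mean Tm shift, scaled 0 neutral to 100 positive control, at about 1.3% or above, every replicate too, limit read from the data; inconclusive means no clear call, values can overlap the other calls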
Target sequence (Q9HCT0 whole entry, looked up): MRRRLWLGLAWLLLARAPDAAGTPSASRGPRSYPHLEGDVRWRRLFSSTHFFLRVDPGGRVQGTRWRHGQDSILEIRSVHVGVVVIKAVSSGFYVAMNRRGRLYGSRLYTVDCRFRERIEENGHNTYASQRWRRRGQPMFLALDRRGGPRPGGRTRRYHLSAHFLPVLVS
esBAF inh = blocks esBAF chromatin remodeling in mouse ES cells; Bmi1-luciferase knock-in reporter, 24 h; 100% = twice the neutral-well signal; reporter increase, % at 12.5 µM; 2% of 350,000 active; in the data active means activation above about 40%; inconclusive means no clear call, values can overlap the other calls;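 further: 0% = median of the plate's neutral control wells and 100% = double that signal; a rise in the Bmi1 reporter signal indicates esBAF inhibition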
MLL AF4-AF9 inh = inhibitors of human MLL-AF4/AF9 interaction. 0.47% of 350,000 active. AlphaScreen, biotin-AF4 peptide binding to FLAG-AF9. inhibition, % at 10 µM. P42568;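 active means every replicate reaching a set inhibition limit, whatever the replicate mean, cut at about 25% in these data; inconclusive means mean inhibition reaches that limit but some replicates miss it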;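 further: 0% = plate neutral control median and 100% = total signal loss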
Wnt act = activates Wnt/beta-catenin signaling in a reporter cell assay | activator, plate reader | activation, % at 9.35 µM | 1.2% of 300,000 active | AID 743398; in the data active means activation above about 30%, passing the limit was not always enough; inconclusive means no clear call, values can overlap the other calls;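 further: 0% = neutral control wells and 100% = positive control wells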
SMARCA2 activ = activators of SMARCA2 function; MG213 cells, MMTV-luciferase reporter, dexamethasone, overnight; activation, % at 9.1 µM; 1% of 370,000 active; in the data active means activation above about 7.8%;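 further: 0% = vehicle wells and 100% = reference activator wells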
* = called active by the depositor; u = inconclusive; x = no result shown; ! = repeats disagree.

SMILES | MITF TRPM1 HTS | FGF22 binding | esBAF inh | MLL AF4-AF9 inh | Wnt act | SMARCA2 activ
COc1cccc(C=NN2CCCCCC2)c1OC | 54 | 0 | 45* | 10 | -3 | 4
COc1ccc(OCC(=O)Nc2cccc(-c3nc4ccccc4[nH]3)c2)cc1 | 24 | x | 25 | x | x | 1
COc1ccc2c(c1)C1=NN(/C(C)=C\C(C)=O)C(c3ccccc3)C1CC2 (stereo not drawn) | 19 | x | 48* | x | x | 5
C[C@@H]1NC(=O)[C@H]2C[C@@]3(c4ccccc4)c4ccccc4N[C@H]3N2C1=O | x | x | x | x | x | -4
Cc1ccc(Nc2ncccc2C(=O)O)cc1C | 1 | 0 | 49* | 3 | 6 | 3
O=C(/C=C/c1ccccc1)Nc1cccc(C(=O)NCCCCc2ccccc2)c1 | 6 | 0 | 43* | 0 | 5 | -3
CC(C)(CO)CNC(=O)CCc1nnc(Cc2ccc(-c3ccccc3)cc2)o1 | 1 | 43 | x | 0 | -1 | -2
Cc1nnc(SCc2cc([N+](=O)[O-])cc3c2OCOC3)n(N)c1=O | -22 | 43* | x | -9 | 18 | -4
CCOC(=O)[C@@H]1[C@H]2COc3cc(OC)ccc3[C@@H]2N2C(=O)N(c3ccc(C)cc3)C(=O)[C@]12C | -8 | 0 | 0 | 3 | -8 | 1
CC(=O)c1cc(-c2ccccc2)n(CCC(=O)NC2CCCC2)c1C | -3 | 44* | -9 | 1 | -6 | -1
COc1ccc2c3c(n(C)c2c1)[C@@H](CO)NCC31CN(CC2CCOCC2)C1 | x | 0 | x | 32* | x | x
Cc1c(C(=O)Nc2ccccc2)sc2nc(-c3ccccc3)cn12 | 27 | x | u | x | 58* | 0
O=C(/C=C/c1ccc(Br)cc1)NC1CCCCCC1 | 74 | x | 30 | x | 13 | 1
CS(=O)(=O)N1CCN(c2ccc(NC(=S)NC(=O)c3cccs3)cc2)CC1 | 11 | 44* | x | -5 | 6 | -1
COC(=O)c1ccc(N2CCN(C)CC2)c(NC(=O)c2sc3ccccc3c2Cl)c1 | x | 0 | -6 | 26* | -7 | 2
CN(C)CCN(C(=O)c1ccc2ccccc2c1)c1nc2cc3c(cc2s1)OCCO3 | 61 | 0 | 7 | 50* | 12 | 1
O=C(C[C@@H]1C=C[C@@H](NS(=O)(=O)c2ccc(F)cc2)[C@H](CO)O1)NC1CCCCC1 | x | 0 | 5 | -1 | x | x
O=C(Nc1ccccc1)Nc1cccc(Cl)c1 | 55 | x | 52* | x | x | -2
CC(C)CNC(=O)COC(=O)c1c2c(nc3ccccc13)/C(=C\c1cccs1)CC2 | 12 | 0 | 55* | -1 | 16 | 0
CC(C)C(C(=O)NCc1ccccc1)N(CC1CCCO1)C(=O)CNS(=O)(=O)c1ccccc1 (stereo not drawn) | -1 | 0 | -5 | 4 | -3 | -1
Cc1noc(C)c1NC(=O)N(C)C[C@H]1Oc2ncc(/C=C/c3ccccc3)cc2C(=O)N([C@H](C)CO)C[C@H]1C | x | 0 | 0 | -5 | x | x
CC(=O)c1sc(NC(=O)c2ccc3c(c2)OCO3)nc1C | 114* | 0 | 23 | -5 | 39* | 4
Cn1nnc2cc(C(=O)Nc3ccc4ccccc4c3)ccc21 | u | 0 | x | -2 | 56* | 5
Cc1noc(C)c1NC(=O)N(C)C[C@@H]1OCCCC[C@@H](C)Oc2ccc(NS(=O)(=O)c3ccc(F)cc3)cc2C(=O)N([C@H](C)CO)C[C@H]1C | x | 0 | 1 | 5 | x | x
COc1ccc(OC)c(NC(=O)Nc2nc(C(N)C(C)C)cs2)c1 (stereo not drawn) | x | 0 | -7 | 20 | 6 | -3
SMILES | MITF TRPM1 HTS | FGF22 binding | esBAF inh | MLL AF4-AF9 inh | Wnt act | SMARCA2 activ
CO/N=C/C(C(C)=O)C(=O)Nc1ccc(Cl)cc1Cl (stereo not drawn) | 10 | 43* | 4 | -4 | 1 | -1
COc1ccc(C(=O)/C=C/N(C)C)cc1 | x | x | 9 | x | 66* | 2
Cc1ccc(-c2cc(C(=O)NC3CCCCC3)no2)cc1 | 114* | 0 | 37 | 2 | 9 | 1
c1ccc2c(NC3CCCC3)nnc(NC3CCCC3)c2c1 | -12 | x | x | x | x | -3
N/C(=N\OC(=O)COc1ccc(Cl)cc1Cl)c1ccncc1 | 56 | 0 | 71* | -2 | 8 | 0
O=C1c2ccccc2-c2onc3c(N4CCN(CCO)CC4)cc(N4CCN(C(=O)c5ccco5)CC4)c1c23 | -23 | -1 | -19 | 76* | -1 | -1
CN1c2ccc(C3=CCCCC3)cc2[C@H]2[C@H](CCN2C(=O)NC2CCCC2)[C@@H]1CO | x | x | x | 19 | x | x
C[C@@H]1CN([C@H](C)CO)C(=O)Cc2cc(NS(C)(=O)=O)ccc2O[C@H]1CN(C)CC1CCCCC1 | x | x | -2 | -2 | x | x
O=C(N[C@H]1C=C[C@@H](CC(=O)N2CCc3ccccc3C2)O[C@@H]1CO)C1CC1 | x | 0 | 7 | -1 | x | x
CN(CCCC1CCCC1)C(=O)CCc1nnc(-c2ccccc2)o1 | 79 | 0 | 84* | 48* | 10 | 4
CN(C)C(=S)SCC(=O)Nc1ccc(Cl)cc1Cl | 27 | 1.4* | x | -5 | -11 | 0
COc1cccc(NC(=O)c2ccc3c(c2)CCCC3)c1 | 46 | 0 | 27 | -1 | 0 | 3
COc1ccc2c3c([nH]c2c1)[C@@H](CO)N(Cc1ccccc1)CC31CN(S(=O)(=O)c2ccc(C)cc2)C1 | x | 0 | x | 0 | x | x
COc1ccc(NC(=O)Nc2ccc3c(c2)[C@H]2C[C@H](CC(=O)NCc4ccccn4)O[C@H](CO)[C@H]2O3)cc1 | x | 0 | 2 | -4 | x | x
Cn1c(SCC(=O)c2ccccc2)nnc1-c1ccco1 | 30 | x | 34 | x | 40* | 6
CCOC(=O)c1oc2c(c1C)/C(=N/O)CCC2 | 70 | x | 39 | x | 57* | -2
Cc1ccc2nc(N)nnc2c1 | x | 0 | x | -2 | -3 | -5
CO[C@H]1CN(C)C(=O)c2cc(NS(C)(=O)=O)ccc2OC[C@@H](C)NC[C@@H]1C | x | x | x | -4 | x | x
O=C(Cn1cc2c(n1)CCCC2)Nc1cc(-c2cccc(Cl)c2)no1 | x | 0 | 51* | -1 | 6 | -1
O=c1ncn(-c2cccc(Cl)c2)c2ccccc12 | 1 | 0 | x | -3 | 44* | -2
O=C(N[C@H]1C=C[C@@H](CC(=O)N2CCOCC2)O[C@@H]1CO)c1cccc(F)c1 | x | 0 | -1 | -1 | x | x
CSc1ncccc1C(=O)OCC(=O)Nc1ccc(C)c(S(=O)(=O)N2CCOCC2)c1 | 4 | 43* | -2 | 0 | 1 | -3
CN(C)C(=O)c1ccc(-c2ccc([C@H]3[C@@H](CO)N4C(=O)CN(C(=O)C5CCC5)C[C@@H]34)cc2)cc1 | x | x | x | -2 | x | x
CN(C)Cc1c(C(C)(C)O)[nH]c2cc(C(F)(F)F)ccc12 | x | 0 | x | 0 | -1 | 1
O=[N+]([O-])c1ccc(Sc2ccccc2)nc1 | 1 | 0 | -7 | -5 | 0 | 0
c1ccc2c(-c3nc(-c4ccncc4)no3)cccc2c1 | 51 | x | 46* | x | x | 3
COCCNC(=O)c1ccccc1NC(=O)Nc1ccccc1 | -2 | 0 | x | 1 | -1 | -3
